These results are taken from PubChem BioAssay AID1851 (National Center for Advancing Translational Sciences (NCATS), 2009).

The structures appear in SMILES notation. Out of some 16,000 compounds screened, about 2,600 (16%) were called active. Another 20% or so got no clear call; they are omitted. Calls come from the whole dose curve; as a rule, active = well fitted curve in the direction sought with a large enough effect; inconclusive = small, poorly fitted or top-dose-only effect, or effect the other way; inactive = no such curve, though single readings can be large or run the other way. Not all results are given here.
% is set by controls: 0 for no effect and ±100 for the full control effect.

Chain of Cytochrome P450 2D6 (Homo sapiens) (P10635 whole entry, looked up): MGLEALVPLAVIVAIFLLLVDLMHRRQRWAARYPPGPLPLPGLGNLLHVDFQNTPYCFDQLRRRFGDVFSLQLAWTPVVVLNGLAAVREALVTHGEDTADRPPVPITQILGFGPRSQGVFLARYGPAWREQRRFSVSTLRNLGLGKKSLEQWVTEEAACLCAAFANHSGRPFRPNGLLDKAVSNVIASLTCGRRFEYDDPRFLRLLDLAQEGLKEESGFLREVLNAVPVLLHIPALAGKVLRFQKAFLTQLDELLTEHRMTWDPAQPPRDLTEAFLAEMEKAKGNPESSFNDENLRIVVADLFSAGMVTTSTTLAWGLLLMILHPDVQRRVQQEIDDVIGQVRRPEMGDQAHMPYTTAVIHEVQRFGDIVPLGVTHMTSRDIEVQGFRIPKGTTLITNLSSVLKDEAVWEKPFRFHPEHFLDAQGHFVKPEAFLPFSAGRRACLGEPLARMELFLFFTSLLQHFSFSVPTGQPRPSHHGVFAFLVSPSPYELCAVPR

The assay concerns the target Cytochrome P450 2D6 (Homo sapiens) (UniProt P10635). Briefly: Cytochrome panel assay with activity outcomes. Particulars: recombinant CYP, pro-luciferin dealkylation, luminescence, p450-cyp2d6; series mostly up to 57.1 µM.
For `CCCn1c(/C=C/c2ccccc2)nc2ccccc21`, the AC50 was 8.91 µM (active).

Consider `CCOC(=O)CSc1nc2c(cnn2-c2ccc(C)cc2)c(=O)[nH]1`, for which the AC50 result is “inactive”.

For `O=C(Cc1c[nH]c2ccccc12)OCC(=O)c1ccccc1`, the AC50 entry is “inactive”.

For the compound `FC(F)(F)c1ccccc1-c1ccc2ncnc(NCc3cccnc3)c2c1`, the AC50 is 1.58 µM (active).

As to `N[C@@H]1CONC1=O`, the AC50 entry was “inactive”.

Consider `O=C(O)C1CCCCC1C(=O)Nc1cc(Cl)ccc1Cl` (configuration not stated), for which the AC50 result was “inactive”.

As to `O=C1CN(C(=O)c2ccc(Br)o2)C(c2ccc(F)cc2)c2cc(Cl)ccc2N1` (configuration not stated), the AC50 result is “inactive”.

Take `c1ccc(Nc2ncncc2-c2ccc3c(c2)OCO3)cc1`: the concentration at half-maximal activity (AC50) was 12.6 µM (active).

For the compound `C[C@H]1C2=C3C(CC[C@H]4C(OCc5ccc(F)cc5C(F)(F)F)OC[C@](C)([C@@H]34)N(C(=O)OC(C)(C)C)C2)C(CO)C1CO` (some centres not stated), the AC50 result was “inactive”.

`Cn1c(=O)c(-c2ccc(F)cc2)nc2cncnc21`: the AC50 result is “inactive”.

In the case of `Cn1c(N)nc2c(nc(OCc3ccccc3)n2[C@@H]2O[C@H](CO)[C@@H](O)[C@@H]2O)c1=O`, the activity, negative = inhibition is 9.24% [at 11.4 µM] (inactive).

Take `CC(N)=NCc1cccc(CN)c1`: the AC50 entry is “inactive”.

Regarding `CCOc1ccc(CCNC(=O)CCCN2C(=O)c3ccccc3C2=O)cc1OCC`, the AC50 result is “inactive”.

For `CC(=O)SC[C@@H](Cc1ccccc1)C(=O)NCC(=O)OCc1ccccc1`, the AC50 was 0.316 µM (active).

Turning to `COc1ccc(N2C(=O)CCC(C(=O)Nc3ccccn3)C2c2ccc(OC)c(OC)c2)cc1` (configuration not stated), the AC50 result was “inactive”.

Take `CC(=O)N(O)CCCCCNC(=O)CCC(=O)N(O)CCCCCNC(=O)CCC(=O)N(O)CCCCCN`: the AC50 entry was “inactive”.

With `Cn1cccc1C(=O)N1CCC[C@@]2(CCN(Cc3cc(C(F)(F)F)cc(C(F)(F)F)c3)C2)C1`, the AC50 was 3.98 µM (active).

Take `O=C(N/N=C1/C[C@@H](O)[C@@H](O)[C@@H]2[C@@H]3C(=O)N(Cc4ccc5c(c4)OCO5)C(=O)[C@H]3CC[C@H]12)OCc1ccccc1`: the activity, negative = inhibition was -16.9% [at 11.4 µM] (inactive).

Take `C=CCSc1nc(C)cc(/C=C\c2ccccc2)c1C#N`: the AC50 was 2.82 µM (active).

Turning to `COc1cc(C(=O)Oc2ccccc2/C=N/NC(=O)c2ccc(C)cc2)cc(OC)c1OC`, the AC50 result is “inactive”.

Regarding `O=C(CN1C(=O)c2ccccc2C1=O)NCC(=O)OCC(=O)c1ccc(Br)cc1`, the AC50 result was “inactive”.

Turning to `CC(CO)(CO)Nc1ncnc2ccccc12`, the activity, negative = inhibition was -4.58% [at 11.4 µM] (inactive).

For `Cc1ccc(C)c(C(=O)CN2C3=NCCCN3c3ccccc32)c1`, the AC50 was 0.01 µM (active).

Regarding `Cc1ccc(-n2ccc(=O)c(-c3ccnc(SCc4cccc(Cl)c4)n3)n2)cc1`, the AC50 result was “inactive”.

In the case of `Cc1sc(NC(=O)/C=C/c2ccc(C(C)C)cc2)c(C#N)c1C`, the AC50 entry was “inactive”.

In the case of `CCc1nc(N2CCC3(CC2)OCCO3)c2nnn(Cc3ccccc3Cl)c2n1`, the AC50 entry is “inactive”.

Take `O=C(C1CCN(S(=O)(=O)c2cccc3cccnc23)CC1)N1CCN(c2ccccn2)CC1`: the AC50 entry is “inactive”.

In the case of `Cc1cccc(CNc2ncncc2-c2ccccc2Cl)c1`, the AC50 was 2 µM (active).

Turning to `Cc1nn(Cc2c(F)c(F)c(F)c(F)c2F)c(C)c1NC(=O)c1c(-c2ccccc2)nn(-c2ccccc2)c1C`, the AC50 entry was “inactive”.

Take `CCOC(=O)N1CCN(C(=O)C(C)SCc2ccccc2)CC1` (configuration not stated): the AC50 result is “inactive”.

On to `O=C(NCCNC[C@@H](O)COc1ccc(O)cc1)N1CCOCC1`, for which the AC50 result was “inactive”.

Regarding `Cc1cc(S(=O)(=O)NCCCN2CCOCC2)ccc1F`, the concentration at half-maximal activity (AC50) is 12.6 µM (active).

With `CCn1cc(C(=O)O)c(=O)c2cc(F)c(N3CCN[C@@H](C)C3)c(F)c21`, the AC50 result was “inactive”.

In the case of `O=C1c2cccnc2C(O)N1C1CCCCC1` (configuration not stated), the AC50 entry is “inactive”.

As for `CCOc1ccc(NC(=O)c2ccc(OC)cc2)cc1`, the AC50 result is “inactive”.

Regarding `CSc1ncnc2c1ncn2[C@@H]1O[C@@H](CO)[C@H](O)O[C@@H]1O`, the activity, negative = inhibition was 14.1% [at 11.4 µM] (inactive).

Regarding `N#Cc1cccc(-c2nccc(NCc3cccnc3)n2)c1`, the AC50 result is “inactive”.

For the compound `NC(N)=[N+]1CCc2ccccc2C1`, the AC50 result was “inactive”.

On to `c1ccc2[nH]c(NC3=NCCC3)nc2c1`, for which the AC50 entry is “inactive”.

Consider `O=C(O)Cc1c[nH]c2ccc(O)cc12`, for which the AC50 result was “inactive”.

In the case of `Cc1cc(C)c(S(=O)(=O)n2ccc(-c3ccc(OCCN(C)c4ccccn4)cc3)n2)c(C)c1`, the AC50 result is “inactive”.

`CC(=O)Nc1ccc(N2CCCCC2)cc1`: the AC50 result is “inactive”.

`COc1ccc(N(C(=O)Cn2nnc3ccccc32)C2(C(=O)NC3CCCC3)CCCCC2)cc1`: the AC50 is 11.2 µM (active).

For `CN(Cc1ccco1)c1cc(-c2ccc3c(c2)OCO3)ncn1`, the AC50 is 12.6 µM (active).

For the compound `C=CC[C@@H]1C=C[C@@H](O/N=C\c2ccc(C(=O)N3[C@H](c4ccc(C)cc4)[C@@H](C)CC[C@H]3C(=O)OC)cc2)[C@@H](CO)O1`, the activity, negative = inhibition is 5.48% [at 11.4 µM] (inactive).

Regarding `Cc1ccc(C2/C(=C(/O)c3ccccc3)C(=O)C(=O)N2CCN2CCOCC2)o1` (configuration not stated), the AC50 entry is “inactive”.

On to `COc1ccc(Br)cc1C(=O)Nc1ccc(Cc2ccncc2)cc1`, for which the AC50 is 0.0398 µM (active).

As to `CCn1cc(C(=O)O)c(=O)c2cc(F)c(N3CCNCC3)nc21`, the AC50 entry is “inactive”.

Consider `Cc1ccc(S(=O)(=O)N(CC(=O)N/N=C/c2ccc(F)cc2)c2cccc3cccnc23)cc1`, for which the AC50 result was “inactive”.

Take `N#Cc1cc(N)ccc1Sc1ccc(Cl)cc1`: the AC50 is 22.4 µM (active).

For the compound `CC(=O)OC[C@@H]1O[C@H](CCO/N=C(\C)CCN2CCCc3nc(C)c(C)cc32)C=C[C@@H]1OC(C)=O`, the activity, negative = inhibition was -15.6% [at 11.4 µM] (inactive).

Consider `Cc1ccc(C)c(NC(=O)NCc2ccc(Cl)cc2)c1`, for which the AC50 is 3.98 µM (active).

Consider `O=C(CCl)Nc1ccc(Oc2cnc3ccccc3n2)cc1`, for which the AC50 result was “inactive”.

As to `CCC(=O)n1nc(-c2ccc(OC)cc2)nc1N`, the AC50 entry is “inactive”.

With `O=c1oc(-c2ccco2)nc2c1cnn2-c1ccccc1`, the AC50 result was “inactive”.

`O=C(CSc1nnc2c(n1)[nH]c1ccc(F)cc12)OCc1ccccc1`: the AC50 result is “inactive”.

Take `CCC(=S)/C=C1\Sc2ccc3ccccc3c2N1CCCS(=O)(=O)O`: the AC50 result was “inactive”.

For `CCOc1ccc2nc(C)cc(Nc3ccc4c(c3)OCCO4)c2c1`, the AC50 is 1.58 µM (active).

On to `COc1cccc(N2CCN(C(=S)Nc3cccc(C)c3)CC2)c1`, for which the AC50 entry is “inactive”.

Take `COC(=O)[C@@]1(Cc2ccc(F)cc2)[C@H]2c3cc(C(=O)N4CCCC4)n(Cc4ccc(OC(F)(F)F)cc4)c3C[C@H]2CN1C(=O)c1ccccc1`: the AC50 entry is “inactive”.

On to `CC(=O)C1C(c2ccccc2OC(F)F)NC(=O)NC1(O)C(F)(F)F` (configuration not stated), for which the AC50 result was “inactive”.

Regarding `O=[N+]([O-])c1cc(F)c(N2CCOCC2)cc1N1CCCCC1`, the AC50 was 10 µM (active).

For the compound `O=C(CSc1nc(-c2ccccc2)nc2ccccc12)Nc1nccs1`, the AC50 entry is “inactive”.

On to `O=C(c1ccccc1)N1CCSC1=S`, for which the AC50 result is “inactive”.

With `O=C(COc1ccccc1C(=O)N/N=C\c1ccc(O)c(O)c1)N/N=C/c1ccc(O)c(O)c1`, the AC50 entry was “inactive”.

Consider `Oc1cc2c(cc1O)[C@H](c1ccccc1)CNCC2`, for which the AC50 entry is “inactive”.

In the case of `COc1cc(Cn2cnnn2)ccc1O`, the AC50 entry is “inactive”.

On to `O=S(=O)(c1cccc2c(I)cccc12)N1CCCNCC1`, for which the AC50 was 10 µM (active).

`COC(=O)CSc1ccc(C#N)c(SCC(=O)OC)c1`: the AC50 result is “inactive”.

Consider `O=C(/C=C/c1ccccc1)NNC(=O)c1cccnc1`, for which the AC50 entry was “inactive”.

Turning to `CCNc1nc(Oc2c(Cl)cccc2Cl)cc(C(F)(F)F)n1`, the AC50 entry is “inactive”.

For `O=C(COc1ccccc1Cl)NC(=S)Nc1cccc(NC(=O)c2ccccc2Cl)c1`, the AC50 result is “inactive”.

`COc1cccc(-c2cncnc2NCc2cccc(C)c2)c1`: the AC50 is 12.6 µM (active).

With `COc1ccc(Nc2ncc3c(n2)CC(c2ccc(C)cc2)CC3=O)cc1` (configuration not stated), the AC50 entry was “inactive”.

For the compound `CC(=O)N(/N=C1\Sc2ccccc2C1=O)c1ccccc1C`, the AC50 entry was “inactive”.

In the case of `CCCC/C=C/C(NC(=O)c1cccs1)c1ccccc1` (configuration not stated), the AC50 result is “inactive”.

Consider `CC(=O)OCC(=O)[C@]12OC(C)(C)O[C@@H]1C[C@H]1[C@H]3CC=C4C[C@@H](O)CC[C@]4(C)[C@H]3CC[C@]12C`, for which the activity, negative = inhibition is 25.3% [at 11.4 µM] (inactive).

Turning to `CC/C(O)=C(\C#N)c1nnc2n1CCCCC2`, the AC50 entry was “inactive”.

For `CC(C)=CCC/C(C)=C/CO/N=C1/[C@H]2O[C@@H]2[C@@H](O)[C@H]2[C@H]1CCn1c(=O)n(Cc3cc4c(cc3Cl)OCO4)c(=O)n12`, the activity, negative = inhibition was -10.5% [at 11.4 µM] (inactive).

As for `Nc1c2c(nc3ccccc13)CCC[C@H]2O`, the AC50 result was “inactive”.

`O=c1cc(CN2CCN(c3ccc(F)cc3)CC2)c2cc3c(cc2o1)CCCC3`: the AC50 entry is “inactive”.

For `CC(=O)NCCNc1ncncc1-c1ccccc1C(F)(F)F`, the AC50 entry was “inactive”.

Turning to `CC(=O)N1CC2(CC2)CC1c1ccccc1` (configuration not stated), the AC50 entry is “inactive”.

Consider `Cc1cc2c(ncn2Cc2ccccc2)c([N+](=O)[O-])c1C`, for which the AC50 entry is “inactive”.

As for `CC(C)CCNC(=O)Cc1ccccc1[N+](=O)[O-]`, the AC50 entry is “inactive”.

For `CC(C)(CNC(=O)c1ccc([N+](=O)[O-])c(Cl)c1)CNC(=O)c1ccc([N+](=O)[O-])c(Cl)c1`, the AC50 is 3.16 µM (active).

For `Cc1ccc(-n2c3c(c(=O)[nH]c2=O)C(NS(=O)(=O)c2ccc(C)cc2)(C(F)(F)F)C(=O)N3)cc1` (configuration not stated), the AC50 result was “inactive”.

On to `N#Cc1cccc(-c2nc3cnc(N4CCOCC4)nc3n(C3CC3)c2=O)c1`, for which the AC50 entry was “inactive”.

Consider `CCCc1nnc(SCC(=O)N2CCCCC2)n1CCCOC`, for which the AC50 entry was “inactive”.

With `O=C(Nc1nnc(COc2ccc(Cl)cc2)s1)c1ccc([N+](=O)[O-])cc1`, the AC50 result was “inactive”.

As to `N#C[C@H]1CN[C@H](N)N[C@@H]1N`, the activity, negative = inhibition is 8.31% [at 11.4 µM] (inactive).

Turning to `Cc1ccc(C)c(NC(=S)N(CCc2nc3cc(C)c(C)cc3[nH]2)Cc2cccnc2)c1`, the concentration at half-maximal activity (AC50) is 1 µM (active).

As for `COC(=O)CNC(=O)/C=C/c1ccc(OC)cc1`, the AC50 result is “inactive”.

As for `O=C(Cc1ccccc1)NC1CCN(S(=O)(=O)c2ccc(C(=O)O)cc2)CC1`, the AC50 entry was “inactive”.

In the case of `Cc1ccc2c(c1)N(CC(=O)NCc1cccs1)C(=O)C(C)O2` (configuration not stated), the AC50 was 12.6 µM (active).

Regarding `O=C(Oc1ccccc1)N1CCC2(CC1)CCN(c1cccc(-c3ccccc3)c1)CC2`, the AC50 result was “inactive”.

On to `O=C(Nc1cc2c(oc1=O)CCCC2=O)c1ccc(Cl)cc1`, for which the AC50 entry was “inactive”.

Regarding `Cc1cc2cc(CNC(=O)CC(C)C)ccc2n1C`, the AC50 entry was “inactive”.

As for `O=C(N/N=C/c1ccc2c(c1)OCO2)/C(=C/c1ccc2c(c1)OCO2)NC(=O)c1ccccc1`, the AC50 entry was “inactive”.

As for `COc1cccc(-c2cc(NCc3ccc(OC)cc3OC)ncn2)c1`, the AC50 was 12.6 µM (active).

For the compound `O=C(CCc1ccccc1)Nc1nncs1`, the AC50 was 14.1 µM (active).

With `O=C(CN1CCN(Cc2ccccc2)CC1)N1CCCc2c1c(=O)oc1ccc(O)cc21`, the AC50 is 12.6 µM (active).

By AC50 is commonly meant the concentration giving half of the maximal activity seen.
